Values joined by “and” are separate entries in the source; they are usually repeats but may differ in a detail not shown here. Identical values can stand only once. Inconclusive results are not listed. Active and inactive are the calls of the source.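 The calls were made as follows, unless noted: active = normalized viability below 100% at a tested concentration; inactive = the rest.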
Assays:
[1] = stimulators of nuclear beta-catenin in C2C12, primary screen, imaging, WNT3A-conditioned medium, mouse C2C12, NPC library (AID 1117326; in the data active = nuclear beta-catenin stimulation mostly above about 4.2%, no sharp cut-off; inactive = mostly below about 10%); conditions: stronger effect = higher value
[2] = stimulators of insulin release from INS-1E, primary screen, cell-based, 5 mM glucose, NPC library (AID 1117329;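 active = compound raises insulin release from rat beta cells at 5 mM glucose, no numeric limit stated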); conditions: rat INS-1E insulin secretion, at 10 µM, stronger effect = higher value
[3] = growth inhibition of GSK3B-pretreated HCT116 cells – cell-based, CellTiter-Glo, 0.2 to 20 µM (AID 1117336;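 active = compounds lowering colon cancer cell viability after pretreatment blocking the GSK3B kinase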); conditions: HCT116 viability after GSK3B inhibitor, at 20 µM, stronger effect = higher value
[4] = inhibition of endothelial tube formation, primary screen, imaging, VEGF stimulated, CD31 staining, tube area, NPC library (AID 1117340;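 active = compound that reduces growth-factor-driven endothelial tube area in a mixed cell culture, no cutoff stated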); conditions: VEGF-stimulated ADSC/ECFC co-culture, at 10 µM, stronger effect = higher value
[5] = glucagon-like peptide 1 release enhancers, primary assay, NCI-H716 cell line, NPC library (AID 1117341;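 active = compound raises GLP1 secretion from the human gut endocrine cells, with no numeric limit stated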); conditions: NCI-H716 cells, at 10 µM, stronger effect = higher value
[6] = HCT116 colon cancer cell growth inhibition, primary screen, CellTiter-Glo luminescence, NPC library (AID 1117342;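 active = compounds that lower survival of HCT116 colon cancer cells in the luminescence readout, no numeric limit stated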); conditions: at 20 µM (top of the series)
[7] = CellTiter-Glo luminescent readout of SW480 viability loss, NPC library primary (AID 1117343;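 active = compounds that lower viability of the colon cancer cells in the luminescence readout, with no numeric limit stated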); conditions: CellTiter-Glo luminescence; at 20 µM (top of the series) unless noted
[8] = decreased DLD-1 cellular survival, CellTiter-Glo luminescent readout, NPC compound collection, primary HTS (AID 1117346;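 active = compounds that lower survival of DLD-1 colon cancer cells in the luminescence readout, no cutoff given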); conditions: DLD-1 viability, CellTiter-Glo luminescence; at 20 µM (top of the series)
[9] = differential killing of epithelial or mesenchymal cells, primary screen, imaging, PC-3E GFP, TEM4-18 mCherry, co-culture (AID 1345086;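 active = compounds killing one labelled cell type while sparing the other, by normalised counts and ratio limits, not self-fluorescent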;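 as to all read-outs here: cells exposed to compound for 72 h before imaging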;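 as to red/green cell ratio (normalised): normalised mesenchymal count divided by normalised epithelial count so high means epithelial killing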); conditions: imaging cell counts, at 1 µM; for red/green cell ratio (normalised): actives lie on both sides, counts scaled to control wells, 1 = unselective
[10] = biological target: NAD(+) hydrolase SARM1 (Homo sapiens) (UniProt Q6SZW1); experiment: SARM1 TIR NADase inhibitors, cell lysate, NAD-Glo luminescence (AID 1508614;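 active = compound whose remaining NAD level is above about 45 nM, limit read from the data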;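 also: higher remaining NAD means stronger inhibition of SARM1 NADase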); conditions: SAM-TIR HEK293T lysate NADase, at 1 µM, stronger effect = higher value
[11] = sensitizers of A549 cells to miR-34 induction, primary screen, imaging, A549 dox-inducible miR-34, nuclei and caspase counts (AID 1347080;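 active = compounds whose cell count with miR-34 switched on is under 0.7 times the count with it off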); conditions: A549 miR-34 inducible, Hoechst nuclei count, 48 h
[12] = liver-stage malaria parasite growth inhibition, primary screen, cell-based, HepG2, luciferase luminescence, HepG2 viability (AID 624349; in the data active = parasite load remaining mostly below about 12%, no sharp cut-off; inactive = mostly above about 10%;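 also: 100% = mean of DMSO negative control wells on the same plate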); conditions: P. berghei liver stage in HepG2, luciferase luminescence, concentration not given here; parasite load remaining: stronger effect = lower value; viability: measured here: HepG2 viability without parasites
[13] = system: Aerobactin synthetase IucA (Klebsiella pneumoniae); experiment: IucA aerobactin synthetase inhibitors, biochemical, Tocris library, absorbance (AID 1345561; call rule not given here;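 also: 100% = enzyme without compound and 0% = no enzyme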); conditions: purified IucA enzyme assay, absorbance (OD) read-out; stronger effect = lower value;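 tested at 8 µM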
[14] = growth inhibition of DIPG glioma cells, dose response, cell-based, SU-DIPG-XVII, MIPE5.0, CellTiter-Glo, qHTS (AID 1347060; cut-off not given, nearly all actives have AC50 up to about 26 µM;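 also: cells exposed to compound for 48 hours before viability readout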); conditions: SU-DIPG-XVII viability, CellTiter-Glo ATP luminescence
[15] = growth inhibition of DIPG glioma cells, dose response, cell-based, SU-DIPG-XIII, MIPE4.0, CellTiter-Glo, qHTS (AID 1347061; cut-off not given, nearly all actives have AC50 up to about 37 µM;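 also: cells exposed to compound for 48 hours before readout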); conditions: SU-DIPG-XIII viability, CellTiter-Glo ATP luminescence
[16] = growth inhibition of DIPG glioma cells, dose response, cell-based, JHH-DIPG-1, MIPE4.0, CellTiter-Glo, qHTS (AID 1347062; cut-off not given, nearly all actives have AC50 up to about 27 µM); conditions: JHH-DIPG-1 viability, CellTiter-Glo ATP luminescence
[17] = SU-DIPG-XXV glioma cell viability, MIPE5.0 library, qHTS (AID 1347068; cut-off not given, nearly all actives have IC50 up to about 30 µM)
[18] = survival rescue of mitochondrial mutant cells in low glucose, primary screen, MELAS cybrids, Rieske KO mouse fibroblasts, CellTiter-Glo (AID 1508586);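 also: z relative to plate mean and SD of compound and empty wells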
[19] = ovarian cancer cell viability with rucaparib, profiling panel, oncology-focused library, rucaparib conditional (AID 1508598); conditions: patient-derived ovarian cancer cells, CellTiter-Glo viability, 144 h, stronger effect = lower value
[20] = viability rescue of complex I mutant cybrids, primary screen, cell-based, galactose medium, ATP luminescence (AID 1645843;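 active = z-score of at least 1.8 in each of two replicates, scored against plate mean and spread of sample wells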;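 also: positive z means more ATP and so rescue of galactose-driven cybrid death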); conditions: complex I mutant cybrid cells, 72 h, stronger effect = higher value
[21] = measured here: epithelial PC-3E GFP cell survival
[22] = measured here: mesenchymal TEM4-18 mCherry cell survival
[23] = stronger effect = lower value, cell number ratio, induced over uninduced
[24] = measured here: relative caspase fold change +Dox/-Dox
[25] = measured here: total cells with miR-34 induction, stronger effect = lower value
[26] = measured here: total cells without miR-34 induction

Chain of NAD(+) hydrolase SARM1 (Homo sapiens) (Q6SZW1 whole entry, looked up): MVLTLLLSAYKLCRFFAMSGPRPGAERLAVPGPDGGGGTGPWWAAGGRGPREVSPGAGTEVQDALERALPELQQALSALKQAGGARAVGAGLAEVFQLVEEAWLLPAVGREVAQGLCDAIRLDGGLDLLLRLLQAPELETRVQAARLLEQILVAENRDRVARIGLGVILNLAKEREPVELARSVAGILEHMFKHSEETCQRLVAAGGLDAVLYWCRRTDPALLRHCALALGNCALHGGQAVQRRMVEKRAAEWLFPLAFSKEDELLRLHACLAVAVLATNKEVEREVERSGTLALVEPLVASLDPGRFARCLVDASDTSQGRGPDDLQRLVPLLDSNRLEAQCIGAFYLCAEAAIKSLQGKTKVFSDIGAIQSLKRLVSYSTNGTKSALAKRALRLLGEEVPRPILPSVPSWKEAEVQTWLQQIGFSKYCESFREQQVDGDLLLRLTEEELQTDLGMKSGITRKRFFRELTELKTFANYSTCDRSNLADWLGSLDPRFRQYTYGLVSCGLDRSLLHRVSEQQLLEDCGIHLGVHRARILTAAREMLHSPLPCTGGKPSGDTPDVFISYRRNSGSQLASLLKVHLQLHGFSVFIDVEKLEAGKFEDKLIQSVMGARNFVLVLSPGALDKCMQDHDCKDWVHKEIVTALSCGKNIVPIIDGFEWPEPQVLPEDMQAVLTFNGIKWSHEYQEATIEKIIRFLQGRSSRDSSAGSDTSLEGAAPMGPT

CC(=O)NC(Cc1ccccc1)C(=O)O (centres undefined)
inactive: nuclear beta-catenin stimulation ([1]; at 10 µM) 1% | insulin secretion stimulation [2] -2.3% | viability decrease [3] -0.2% | tube area decrease [4] -0.2% | GLP1 secretion stimulation [5] 2.6% | inhibition of viability [6] 3.2% | viability decrease (inhibition) [7] 23.3% | viability decrease (inhibition) [8] 8.55% | red/green cell ratio (normalised) [9] 0.91 | remaining NAD [10] 10 nM
1.11: normalised cell number [9, 21]
-0.2%: nuclear beta-catenin stimulation ([1]; stimulation, at 2 µM)
1.01: normalised cell number [9, 22]

O=C(CCCl)NCc1ccccc1
1.07: normalised cell number [9, 22]
inactive: nuclear beta-catenin stimulation ([1]; at 10 µM) 0.5% | insulin secretion stimulation [2] 1.8% | viability decrease [3] 0.2% | tube area decrease [4] -9.5% | GLP1 secretion stimulation [5] -0.7% | inhibition of viability [6] 5% | viability decrease (inhibition) [7] 0.6% | viability decrease (inhibition) [8] 14.6% | red/green cell ratio (normalised) [9] 0.95 | remaining NAD [10] 10 nM
8.3%: nuclear beta-catenin stimulation ([1]; stimulation, at 2 µM)
1.13: normalised cell number [9, 21]

[O-][n+]1cccc(CO)c1
7710: cell count [11, 25]
0.6%: nuclear beta-catenin stimulation ([1]; stimulation, at 2 µM)
inactive: nuclear beta-catenin stimulation ([1]; at 10 µM) -0.4% | insulin secretion stimulation [2] 2.1% | viability decrease [3] -35% | tube area decrease [4] 18.7% | GLP1 secretion stimulation [5] -4.1% | inhibition of viability [6] 1.43% | viability decrease (inhibition) [7] -11.9% | viability decrease (inhibition) [8] -6% | red/green cell ratio (normalised) [9] 0.9 | fold change [11, 23] 0.861 | remaining NAD [10] 10 nM
0.917: fold change [11, 24]
8950: cell count [11, 26]
1.13: normalised cell number [9, 21]
1.02: normalised cell number [9, 22]

Nc1nc(Cl)nc2c1ncn2[C@@H]1O[C@H](CO)[C@@H](O)[C@@H]1F
inactive: parasite load remaining [12] 11.2% | nuclear beta-catenin stimulation ([1]; at 10 µM) 30.8% | insulin secretion stimulation [2] 0.1% | GLP1 secretion stimulation [5] 0.3% | viability decrease (inhibition) [8] 43.5% | remaining activity [13] 104% | outcome [15] | outcome [16] | outcome [17] | fold change [11, 23] 1.02 and 0.96 | viability ([19]; at 0.000305 µM, OCI-C5x cells, with rucaparib 10 µM, 100% = cells with rucaparib alone) 115% | viability ([19]; at 0.000305 µM, OCI-C5x cells, without rucaparib) 107% | viability ([19]; at 0.000305 µM, OCI-P5x cells, with rucaparib 20 µM, 100% = cells with rucaparib alone) 116% | viability ([19]; at 0.000305 µM, OCI-P5x cells, without rucaparib) 113% | viability ([19]; at 0.00122 µM, OCI-C5x cells, with rucaparib 10 µM, 100% = cells with rucaparib alone) 118% | viability ([19]; at 0.00122 µM, OCI-C5x cells, without rucaparib) 113% | viability ([19]; at 0.00122 µM, OCI-P5x cells, with rucaparib 20 µM, 100% = cells with rucaparib alone) 112% | viability ([19]; at 0.00122 µM, OCI-P5x cells, without rucaparib) 109% | viability ([19]; at 0.00488 µM, OCI-C5x cells, with rucaparib 10 µM, 100% = cells with rucaparib alone) 116% | viability ([19]; at 0.00488 µM, OCI-C5x cells, without rucaparib) 110% | viability ([19]; at 0.00488 µM, OCI-P5x cells, with rucaparib 20 µM, 100% = cells with rucaparib alone) 115% | viability ([19]; at 0.00488 µM, OCI-P5x cells, without rucaparib) 118% | viability ([19]; at 0.0195 µM, OCI-C5x cells, with rucaparib 10 µM, 100% = cells with rucaparib alone) 113% | viability ([19]; at 0.0195 µM, OCI-C5x cells, without rucaparib) 112% | viability ([19]; at 0.0195 µM, OCI-P5x cells, with rucaparib 20 µM, 100% = cells with rucaparib alone) 111% | viability ([19]; at 0.0781 µM, OCI-P5x cells, with rucaparib 20 µM, 100% = cells with rucaparib alone) 111% | remaining NAD [10] 10 nM | z-score [20] -0.56 and -2.21
2.02: z-score ([18]; Rieske KO mouse fibroblast survival, CellTiter-Glo 72 h)
1.45 and 0.847: fold change [11, 24]
3880 and 3040: cell count [11, 25]
84%: viability [12]
active: viability decrease [3] 44.1% | tube area decrease [4] 104% | inhibition of viability [6] 80.9% | viability decrease (inhibition) [7] 59.6% | AC50 [14] 332 nM | viability ([19]; at 0.0195 µM, OCI-P5x cells, without rucaparib) 95% | viability ([19]; at 0.0781 µM, OCI-C5x cells, with rucaparib 10 µM, 100% = cells with rucaparib alone) 98% | viability ([19]; at 0.0781 µM, OCI-C5x cells, without rucaparib) 78.6% | viability ([19]; at 0.0781 µM, OCI-P5x cells, without rucaparib) 84.8% | viability ([19]; at 0.313 µM, OCI-C5x cells, with rucaparib 10 µM, 100% = cells with rucaparib alone) 24% | viability ([19]; at 0.313 µM, OCI-C5x cells, without rucaparib) 24.6% | viability ([19]; at 0.313 µM, OCI-P5x cells, with rucaparib 20 µM, 100% = cells with rucaparib alone) 57.8% | viability ([19]; at 0.313 µM, OCI-P5x cells, without rucaparib) 29.3% | viability ([19]; at 1.25 µM, OCI-C5x cells, with rucaparib 10 µM, 100% = cells with rucaparib alone) 22.5% | viability ([19]; at 1.25 µM, OCI-C5x cells, without rucaparib) 23.9% | viability ([19]; at 1.25 µM, OCI-P5x cells, with rucaparib 20 µM, 100% = cells with rucaparib alone) 42.3% | viability ([19]; at 1.25 µM, OCI-P5x cells, without rucaparib) 20.5% | viability ([19]; at 5 µM, OCI-C5x cells, with rucaparib 10 µM, 100% = cells with rucaparib alone) 19.1% | viability ([19]; at 5 µM, OCI-C5x cells, without rucaparib) 19.7% | viability ([19]; at 5 µM, OCI-P5x cells, with rucaparib 20 µM, 100% = cells with rucaparib alone) 36.1% | viability ([19]; at 5 µM, OCI-P5x cells, without rucaparib) 18.2%
3820 and 3160: cell count [11, 26]
-2.1: z-score ([18]; MELAS cybrid survival, CellTiter-Glo 48 h, stronger effect = higher value)
17.4%: nuclear beta-catenin stimulation ([1]; stimulation, at 2 µM)

Source: PubChem BioAssay
